Among the test systems are NCI-H23 lung; NCI-H226 lung; NCI-H322M lung; HOP-62 NSCLC; NCI-H460 lung; HOP-92 NSCLC; NCI-H522 lung; A549/ATCC NSCLC; 786-0 renal; COLO 205 colon.
What all share (experiment): NCI-60 one-dose screen, 48 h (100 = growth as untreated, 0 = no growth, -100 = all killed)
Details in all cases: 10 µM unless noted

About 83,000 compounds went through this panel and 20% of them were active in at least one assay; those are over-represented in the sample as a whole.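 For each line, cells grew in 96-well plates with the test compound present at a single concentration for 48 hours.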 Unmarked numbers belong to inactive results. Calls of active or inactive are those of the source. Rule for the calls: active = growth percent below 10; inactive = the rest.

In the case of `Nc1c2c(nc3ccc(Cl)cc13)CC(c1ccc(O)cc1)CC2=O` (stereo not given), the growth with NCI-H23 lung is 61.2%; in the assay on NCI-H226 lung it was 90.5%; in the assay with NCI-H322M lung it was 56.2%; in the assay on HOP-62 NSCLC, 56.4%; in the assay with NCI-H460 lung, 23.2%; in the assay on HOP-92 NSCLC, 88.4%. In addition, the growth in the assay with NCI-H522 lung is 43.6%; with A549/ATCC NSCLC, 59.5%; in the assay with 786-0 renal, 57.5%; with COLO 205 colon it was 123%.
Regarding `CCCC1CCCCN1C(=O)OCC(C)C` (stereo not given), the growth in the assay with NCI-H23 lung is 152%; in the assay on NCI-H226 lung, 105%; with NCI-H322M lung, 104%; in the assay on HOP-62 NSCLC it was 118%; in the assay on NCI-H460 lung, 107%; in the assay with HOP-92 NSCLC, 113%. Moreover, the growth in the assay with NCI-H522 lung was 99.4%; in the assay with A549/ATCC NSCLC, 104%; with 786-0 renal it was 106%; with COLO 205 colon, 99.7%.
In the case of `COC(=O)[C@]12CC[C@@H](C)[C@H](C)[C@@H]1C1=CC[C@@H]3[C@@]4(C)C=C(O)C(=O)C(C)=C4CC[C@@]3(C)[C@]1(C)CC2`, the growth in the assay with NCI-H23 lung was 22.1%; with NCI-H226 lung, 22.4%; in the assay on NCI-H322M lung it was 82.6%; in the assay with HOP-62 NSCLC, 56.4%; in the assay on NCI-H460 lung it was 46.8%; in the assay on HOP-92 NSCLC it was 26.4%. Besides, the growth with NCI-H522 lung is -14.1% (active); in the assay on A549/ATCC NSCLC it was 39.5%; in the assay on 786-0 renal it was 68%; in the assay on COLO 205 colon, 37.1%.
For the compound `O=C(CI)Nc1ccc(O)c2ccccc12`, the growth with NCI-H23 lung is -7.45% (active); with NCI-H226 lung, -13.1% (active); with NCI-H322M lung, 104%; in the assay with HOP-62 NSCLC it was 46.9%; with NCI-H460 lung, 32.5%; in the assay on HOP-92 NSCLC it was -24.8% (active). The growth in the assay with NCI-H522 lung is -79.4% (active); with A549/ATCC NSCLC, 64.8%; in the assay on 786-0 renal it was -22.5% (active); with COLO 205 colon, -85.6% (active).
On to `Cc1ccc(N(CC(=O)Nc2ccc(S(=O)(=O)N3CCC(N4CCCC4)CC3)cc2)S(=O)(=O)c2ccc(Cl)cc2)cc1`, for which the growth in the assay with NCI-H23 lung is 77.6%; in the assay with NCI-H226 lung, 64.7%; with NCI-H322M lung, 22.5%; in the assay with HOP-62 NSCLC it was 67.6%; in the assay with NCI-H460 lung it was -58.5% (active); in the assay with HOP-92 NSCLC, 50.9%. Further, the growth was 44.2% with NCI-H522 lung, 20.2% in the assay with A549/ATCC NSCLC, -70.5% (active) with 786-0 renal and -60.5% (active) in the assay on COLO 205 colon.
For the compound `Cc1nn(-c2ccc(Cl)cc2)c(=O)n1CCn1cnc2ccccc21`, the growth in the assay with NCI-H23 lung was 96.2%; with NCI-H226 lung, 103%; in the assay with NCI-H322M lung, 96.8%; in the assay with HOP-62 NSCLC, 101%; in the assay with NCI-H460 lung it was 107%; with HOP-92 NSCLC it was 101%. The growth was 85.3% with NCI-H522 lung, 106% with A549/ATCC NSCLC, 87.4% with 786-0 renal and 118% with COLO 205 colon.
Take `CC1(C)NC2=C(C(Nc3cccnc3)N1)C(c1ccc([N+](=O)[O-])cc1)C(C(=O)c1ccc(N=[N+]=[N-])cc1)O2` (stereo not given): the growth in the assay with NCI-H23 lung was 103%; in the assay on NCI-H226 lung, 105%; with NCI-H322M lung, 100%; with HOP-62 NSCLC, 103%; in the assay on NCI-H460 lung it was 95.4%; with HOP-92 NSCLC, 94%. Besides, the growth in the assay with NCI-H522 lung was 96.7%; with A549/ATCC NSCLC, 104%; in the assay on 786-0 renal, 100%; in the assay with COLO 205 colon it was 109%.
For the compound `CCCCCCCCNc1cccc2c1C(=O)c1ccccc1C2=O`, the growth is 102% in the assay on NCI-H23 lung; 96.5% in the assay on NCI-H226 lung; 101% in the assay on NCI-H322M lung; 115% with HOP-62 NSCLC; 101% in the assay on NCI-H460 lung; 109% with HOP-92 NSCLC. The growth is 81.3% in the assay on NCI-H522 lung, 91.7% in the assay with A549/ATCC NSCLC, 104% with 786-0 renal and 116% in the assay with COLO 205 colon.
With `COc1ccc(C2CC(=O)c3c(nc4ccc(Cl)cc4c3N)C2)cc1` (stereo not given), the growth was 102% in the assay on NCI-H23 lung; 104% with NCI-H226 lung; 104% with NCI-H322M lung; 109% in the assay with HOP-62 NSCLC; 104% in the assay on NCI-H460 lung; 98.3% in the assay on HOP-92 NSCLC. Moreover, the growth with NCI-H522 lung is 100%; in the assay on A549/ATCC NSCLC, 106%; with 786-0 renal, 97%; with COLO 205 colon, 114%.
`COc1cc2ncnc(Nc3ccc(OCc4cccc(F)c4)c(Cl)c3)c2cc1NC(=O)C1CCCC1`: the growth in the assay with NCI-H23 lung was 94.8%; with NCI-H226 lung, 76%; in the assay on NCI-H322M lung, 34.4%; with HOP-62 NSCLC, 78.9%; in the assay with NCI-H460 lung it was 88.7%; in the assay with HOP-92 NSCLC, 76.4%. For the same compound, the growth in the assay with NCI-H522 lung is 50%; with A549/ATCC NSCLC, 65.2%; with 786-0 renal, 78.3%; with COLO 205 colon it was 97.2%.
For the compound `O=[N+]([O-])c1cc(S(=O)(=O)c2ccc(F)c([N+](=O)[O-])c2)ccc1F`, the growth was 103% in the assay with NCI-H23 lung; 109% in the assay with NCI-H226 lung; 110% in the assay on NCI-H322M lung; 121% in the assay on HOP-62 NSCLC; 99.3% with NCI-H460 lung; 88.6% in the assay with HOP-92 NSCLC. Also, the growth is 89% in the assay on NCI-H522 lung, 102% with A549/ATCC NSCLC, 100% in the assay with 786-0 renal and 83% in the assay with COLO 205 colon.
In the case of `COc1ccc2[nH]c(-c3ccc(Cl)cc3)cc(=O)c2c1`, the growth is 94.5% in the assay with NCI-H23 lung; 97.6% in the assay with NCI-H226 lung; 92% in the assay on NCI-H322M lung; 104% in the assay on HOP-62 NSCLC; 100% with NCI-H460 lung; 88.6% in the assay on HOP-92 NSCLC. Besides, the growth is 86.7% with NCI-H522 lung, 96.3% with A549/ATCC NSCLC, 88.3% in the assay with 786-0 renal and 105% in the assay with COLO 205 colon.
Regarding `C/C(=C(/c1ccccc1)c1ccc(N2C(=O)c3cccc4c(NCc5ccccc5)ccc(c34)C2=O)cc1)c1ccccc1`, the growth in the assay with NCI-H23 lung is 89.8%; with NCI-H226 lung it was 89.1%; in the assay with NCI-H322M lung, 97.6%; with HOP-62 NSCLC, 100%; with NCI-H460 lung, 99.8%; in the assay with HOP-92 NSCLC, 89%. Besides, the growth with NCI-H522 lung is 93.1%; in the assay on A549/ATCC NSCLC, 92.6%; in the assay on 786-0 renal it was 103%; with COLO 205 colon, 112%.

Source of the values: PubChem BioAssay (NCI).
